Measurements from PubChem BioAssay.
Inconclusive results are not listed. The source made the active and inactive calls.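 Rule for the calls, unless noted: active = viability increase at or above a cutoff of the median across tested compounds plus 3 SD (cut at about 8.5% in these data, passing the limit was not always enough); inconclusive = some gains above the cutoff, reason not given; inactive = the rest.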

What was measured:
[1] = Her2 expression decrease, cell viability multiplex – SKBR3 breast tumor cells, AlphaScreen, ATP viability, primary screen (AID 461;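 active = Her2 level under about 52% in both replicate screens, with viability over 70% of control, limit read from the data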;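 for Her2 level: lower value means less Her2 protein in the cells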;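 for viability: percent of carrier control wells set as 100% viability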); details: SKBR3 Her2 protein level, 18-24 h, measured here: SKBR3 viability, ATP luminescence, at 10 µM
[2] = target: Receptor tyrosine-protein kinase erbB-2 (Homo sapiens) (UniProt P04626); test: as above; details: 18-24 h, at 10 µM, stronger effect = lower value
[3] = reduced viability of SK-BR-3 breast cancer cells – cell-based, 24 h, human, pilot screen (AID 572;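 active = viability at or below 10% of carrier control in both of two separate runs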;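 note: compound exposure lasted between 18 and 24 h rather than exactly 24 h; 100% = carrier-treated control wells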); details: SK-BR-3 viability, CellTiter-Glo luminescence, at 10 µM, stronger effect = lower value
[4] = HUVEC growth inhibition – cell-based, human, primary screen (AID 575;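 active = viability at or below 30% in both replicate assays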;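 note: 100% = median of untreated cell wells with 0.1% DMSO on each plate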); details: HUVEC proliferation, CellTiter-Glo luminescence, 72 h; at 10 µM; stronger effect = lower value
[5] = H69AR cell proliferation blockers – human, duplicate replicates, primary screen (AID 580;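 active = viability at or under a set limit in both replicates, limit being median viability minus 3 SD, cut at about 48% in these data, passing the limit was not always enough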;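 note: 100% = mean luminescence of untreated wells and 0% = no signal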); details: H69AR lung tumor cells viability, ATP luminescence, 72 h; at 10 µM; stronger effect = lower value
[6] = MRP1 drug-resistance reversers in H69AR cells – cell-based, doxorubicin co-treatment, pilot screen (AID 601;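 active = viability loss from added drug above about 55%, and viability with drug at most 40%, in both replicates, limit read from the data, passing the limit was not always enough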); details: CellTiter-Glo, 72 h, at 10 µM; for differential viability (reversal): stronger effect = higher value
[7] = yeast transport mutant growth inhibition pilot in 384-well plates, post-Golgi transport modulator project (AID 636; in the data active = inhibition above about 31%); details: absorbance 615 nm, about 18 h, stronger effect = higher value
[8] = growth suppression of yeast trafficking mutant, preliminary HTS, modulators of trafficking downstream of Golgi apparatus project, 1536-format plate, OD 615 nm (AID 637; in the data active = inhibition above about 30%); details: yeast transport mutant growth, absorbance 615 nm, 18 h; stronger effect = higher value
[9] = S. cerevisiae growth inhibition in permissive medium (OD615), pilot counter-assay for S. cerevisiae lifespan shortening project, permissive growth control (AID 705;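 active = growth inhibition above 25% in both replicates, a cutoff set 3 SD above the mean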); details: OD615, 24 h, at 10 µM, stronger effect = higher value
[10] = S. cerevisiae growth inhibition in restrictive medium, OD615, pilot screen, restrictive growth control, yeast lifespan reduction project (AID 706;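 active = growth inhibition above a set limit, 3 SD over mean compound inhibition, in both replicates, cut at about 43% in these data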;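 note: modified DeaD lifespan yeast strain shifted to restrictive glucose medium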); details: OD615, 48 h, at 10 µM, stronger effect = higher value
[11] = doxorubicin toxicity protection in MRP-1 cells – H69AR cells, CellTiter-Glo, duplicate, MRP-1 activator project, pilot screen (AID 807); details: H69AR viability with doxorubicin, CellTiter-Glo luminescence; at 10 µM; stronger effect = higher value;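 note: compound pretreatment 18-22 h then 72 h combined with doxorubicin; 0% = doxorubicin alone and 100% = vehicle without doxorubicin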
[12] = viability of HCT116 without oncogenic beta-catenin – human colon tumor cells, pilot screen (AID 823;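 active = cell viability at or below a set limit in both duplicate runs, the limit being the all-compound median minus 4 SD, cut at about 23% in these data, passing the limit was not always enough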;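 note: 0% = wells killed by 20 µM Hyamine and 100% = untreated DMSO cell wells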); details: HCT116 beta-catenin knockout viability, CellTiter-Glo, 60 h; at 10 µM; stronger effect = lower value
[13] = viability of PTEN-null HCT116 cells – cell-based, HCT116 clonal line, CellTiter-Glo, pilot screen (AID 824;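 active = viability at or below 27.92% in each of two runs, the all-compound median minus 4 SD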;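 note: 0% = 20 µM Hyamine control and 100% = vehicle cell control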); details: HCT116 PTEN-deleted viability, 60 h, at 10 µM, stronger effect = lower value
[14] = RAM pathway blockade in budding yeast – dse1pr::URA3 reporter, 5-FOA selection, pilot screen (AID 869;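 active = inhibition over a set limit, the all-compound mean plus 3 SD, in both replicate runs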;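 note: 0% = DMSO wells with no growth and 100% = 10 µM 1-NA-PP1 with full growth; RAM network block rescues cells from 5-FOA so hits raise OD615 growth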); details: S. cerevisiae dse1pr::URA3 5-FOA growth, OD615, 2 d; at 10 µM; stronger effect = higher value; strain carries analog-sensitive mutant Cbk1 kinase
[15] = RAM signaling pathway blockade in yeast – S. cerevisiae, Pdr1DBD-CYC8 efflux-inhibited sensitized strain, primary screen (AID 1298;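 active = RAM network inhibition above 8.4% in each of two replicates, 3 SD over the compound average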;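 note: 0% = DMSO untreated cells without growth and 100% = 10 µM 1-NA-PP1 full growth; higher means more yeast growth rescued from 5-FOA killing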); details: S. cerevisiae cbk1-as DSE1-URA3 strain, 5-FOA growth OD615, 2 d; at 50 µM; stronger effect = higher value
[16] = H69AR cells + 2 uM doxorubicin, measured here: viability with 2 uM doxorubicin, stronger effect = lower value
[17] = H69AR cells, compound alone cytotoxicity

Receptor tyrosine-protein kinase erbB-2 (Homo sapiens), sequence (P04626 whole entry, looked up): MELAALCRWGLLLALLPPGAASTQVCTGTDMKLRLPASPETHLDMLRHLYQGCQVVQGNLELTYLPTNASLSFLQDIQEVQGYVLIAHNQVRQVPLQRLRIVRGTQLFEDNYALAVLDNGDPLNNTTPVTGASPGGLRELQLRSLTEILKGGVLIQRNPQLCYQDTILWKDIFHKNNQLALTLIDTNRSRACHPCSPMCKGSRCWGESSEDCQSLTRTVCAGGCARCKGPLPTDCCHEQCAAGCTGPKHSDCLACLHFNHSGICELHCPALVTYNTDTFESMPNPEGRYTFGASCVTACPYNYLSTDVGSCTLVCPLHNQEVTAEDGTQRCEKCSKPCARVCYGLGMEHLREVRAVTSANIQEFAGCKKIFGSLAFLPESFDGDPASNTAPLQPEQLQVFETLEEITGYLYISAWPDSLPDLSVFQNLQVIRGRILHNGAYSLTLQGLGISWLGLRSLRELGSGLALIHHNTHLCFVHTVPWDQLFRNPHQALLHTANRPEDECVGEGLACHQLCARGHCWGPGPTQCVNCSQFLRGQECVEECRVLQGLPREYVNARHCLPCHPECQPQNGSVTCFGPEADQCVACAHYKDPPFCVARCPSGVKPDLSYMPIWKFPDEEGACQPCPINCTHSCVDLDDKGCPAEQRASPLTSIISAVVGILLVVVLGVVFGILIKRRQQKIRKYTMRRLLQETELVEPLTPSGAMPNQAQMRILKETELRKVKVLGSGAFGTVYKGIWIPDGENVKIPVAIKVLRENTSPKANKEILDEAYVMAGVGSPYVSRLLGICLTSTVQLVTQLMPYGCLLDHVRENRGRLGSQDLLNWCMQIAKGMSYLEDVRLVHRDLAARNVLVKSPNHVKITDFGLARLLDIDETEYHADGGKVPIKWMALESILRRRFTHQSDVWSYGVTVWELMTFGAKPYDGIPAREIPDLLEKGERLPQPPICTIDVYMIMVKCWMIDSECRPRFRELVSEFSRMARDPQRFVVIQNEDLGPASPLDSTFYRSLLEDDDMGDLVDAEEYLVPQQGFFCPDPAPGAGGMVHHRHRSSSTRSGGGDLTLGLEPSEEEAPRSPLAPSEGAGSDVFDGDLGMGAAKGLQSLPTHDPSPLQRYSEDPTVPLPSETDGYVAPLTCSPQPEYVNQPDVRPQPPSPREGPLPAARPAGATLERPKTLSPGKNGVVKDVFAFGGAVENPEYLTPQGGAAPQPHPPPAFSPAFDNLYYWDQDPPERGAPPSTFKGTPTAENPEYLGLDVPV

| SMILES | viability [1] [%] | Her2 level [2] | viability [3] | viability [4] | viability [5] | differential viability (reversal) ([6]; H69AR cells + 2 uM doxorubicin) | viability [6, 16] [%] | viability [6, 17] [%] | inhibition [7] | inhibition [8] | growth inhibition [9] | growth inhibition [10] | viability increase [11] | viability [12] | viability [13] | inhibition [14] | RAM network inhibition [15] |
| --- | --- | --- | --- | --- | --- | --- | --- | --- | --- | --- | --- | --- | --- | --- | --- | --- | --- |
| COc1cc(C2c3c(oc4ccccc4c3=O)C(=O)N2c2ccc(C)cn2)ccc1O (stereo not drawn) | 66 | 114% (inactive) | 66% (inactive) | 94.6% (inactive) | 101% (inactive) | 1.23% (inactive) | 100 | 101 | -0.9% (inactive) | -4% (inactive) | -6.67% (inactive) | -1.33% (inactive) | -2.69% (inactive) | 91.9% (inactive) | 88.4% (inactive) | 0.865% (inactive) | 4.26% (inactive) |
| CCCCc1cc(=O)oc2cc(OCC(=O)N(CC)CC)c(Cl)cc12 | 98 | 112% (inactive) | 98% (inactive) | 77.9% (inactive) | 79% (inactive) | -17.3% (inactive) | 96.3 | 79 | -4% (inactive) | -1.17% (inactive) | -1.69% (inactive) | 2.79% (inactive) | -1.39% (inactive) | 93.5% (inactive) | 89.6% (inactive) | -0.34% (inactive) | 5.28% (inactive) |
| CCOC(=O)N1CCN(C(=O)CSc2nnc(-c3cccc(Cl)c3)o2)CC1 | 82.5 | 96.5% (inactive) | 82.5% (inactive) | 86.1% (inactive) | 93.9% (inactive) | 7.46% (inactive) | 86.4 | 93.9 | 0.13% (inactive) | -2.95% (inactive) | -6.25% (inactive) | -10.5% (inactive) | -0.22% (inactive) | 105% (inactive) | 100% (inactive) | 2.61% (inactive) | 2.71% (inactive) |
| O=P(O)(CCc1ccccc1)CN1CCCCC1 | 106 | 106% (inactive) | 106% (inactive) | 102% (inactive) | 95.5% (inactive) | 3.43% (inactive) | 92 | 95.5 | 7.97% (inactive) | -1.97% (inactive) | -2.51% (inactive) | -11.9% (inactive) | -0.92% (inactive) | 102% (inactive) | 98.8% (inactive) | 2% (inactive) | 1.24% (inactive) |
| CCCCn1c(NCc2ccccc2O)nc2ccccc21 | 98 | 124% (inactive) | 98% (inactive) | 79.5% (inactive) | 88.1% (inactive) | 4.67% (inactive) | 83.4 | 88.1 | -4.27% (inactive) | -2.33% (inactive) | -1.67% (inactive) | -11.8% (inactive) | -5.25% (inactive) | 79.7% (inactive) | 75.1% (inactive) | 0.34% (inactive) | 3.36% (inactive) |
| O=C(Nc1cccc(Cl)c1)N1CCN(Cc2ccccc2)CC1 | 98.5 | 99% (inactive) | 98.5% (inactive) | 103% (inactive) | 84.2% (inactive) | 5.49% (inactive) | 78.7 | 84.2 | -6% (inactive) | -0.49% (inactive) | -4.47% (inactive) | -8.27% (inactive) | -1.11% (inactive) | 92.1% (inactive) | 86.4% (inactive) | 1.24% (inactive) | 3.81% (inactive) |
| COC(=O)c1cn(C(=O)c2ccc(Br)o2)c2ccccc12 | 89 | 102% (inactive) | 89% (inactive) | 95.9% (inactive) | 88.3% (inactive) | -1.34% (inactive) | 89.6 | 88.3 | 1.03% (inactive) | -1.33% (inactive) | 4.04% (inactive) | 0.5% (inactive) | 0.03% (inactive) | 98.2% (inactive) | 102% (inactive) | 2.23% (inactive) | 4.65% (inactive) |
| COc1cccc(C2CC(=O)Nc3cc4c(cc32)OCCO4)c1OC(C)C (stereo not drawn) | 99 | 88.5% (inactive) | 99% (inactive) | 84.6% (inactive) | 41.2% (active) | -29.5% (inactive) | 70.7 | 41.2 | -1.2% (inactive) | -3.61% (inactive) | -3.68% (inactive) | 0.265% (inactive) | -4.91% (inactive) | 65.7% (inactive) | 65% (inactive) | 0.76% (inactive) | 2.97% (inactive) |
| Cc1c(C(=O)OC2CCC(C)CC2)[nH]c2c1C(=O)CCC2 (stereo not drawn) | 69.5 | 78% (inactive) | 69.5% (inactive) | 87.6% (inactive) | 86.8% (inactive) | -4.38% (inactive) | 91.2 | 86.8 | 5.07% (inactive) | 1.97% (inactive) | -11.8% (inactive) | -6.09% (inactive) | 2.52% (inactive) | 97.7% (inactive) | 92.9% (inactive) | 1.67% (inactive) | 3.39% (inactive) |
